Among the data in PubChem BioAssay are composite z-score and z-score values, retold here.

Experiment [1] in a line: anti-His antibody binders, primary screen, artefact control for SMM control protein annotation, biochemical, small-molecule microarray, 635 nm fluorescence (AID 1128).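 Further: score merges feature fluorescence with signal-to-noise for each printed compound spot.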 To be noted: anti-His Alexa647 antibody binding, higher = more signal.
Experiment [2] relates to Human papillomavirus type 1a E7 protein (residues 1-88). Kind of experiment: HPV1a E7 small-molecule binders, primary screen, biochemical, small-molecule microarray, residues 1-88, 635 nm (AID 1129). To be noted: small-molecule microarray binding, fluorescence 635 nm; higher = more signal.
Experiment [3] concerns the target Focal adhesion kinase 1 (Homo sapiens) (UniProt Q05397). As to the kind of experiment: small-molecule microarray binders of FAK, primary screen, biochemical, 635/667 nm fluorescence, BSA, DTT (AID 1130).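 Further: composite of spot emission at 667 nm and signal to noise over triplicate slides.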 To be noted: PTK2 binding, 635 nm fluorescence, higher = more signal.
Experiment [4] concerns Fibrinogen (Alexa647-labelled). Kind of experiment: fibrinogen binders on compound microarrays, profiling panel, artefact control for SMM control-protein annotation, biochemical, small-molecule microarray, 635/667 nm fluorescence (AID 1131).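 Further: z-score merges 667 nm fluorescence with per-spot signal-to-noise over triplicate slides.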 To be noted: fibrinogen-A647 binding fluorescence, higher = more signal.
The target of experiment [5] is Follistatin (Homo sapiens) (UniProt P19883). As to the kind of experiment: follistatin binders on small-molecule microarrays, primary screen, biochemical, small-molecule microarray, 635/667 nm fluorescence (AID 1132). To be noted: FST binding, 635 nm fluorescence, higher = more signal.
Chain of Follistatin (Homo sapiens) (P19883 whole entry, looked up): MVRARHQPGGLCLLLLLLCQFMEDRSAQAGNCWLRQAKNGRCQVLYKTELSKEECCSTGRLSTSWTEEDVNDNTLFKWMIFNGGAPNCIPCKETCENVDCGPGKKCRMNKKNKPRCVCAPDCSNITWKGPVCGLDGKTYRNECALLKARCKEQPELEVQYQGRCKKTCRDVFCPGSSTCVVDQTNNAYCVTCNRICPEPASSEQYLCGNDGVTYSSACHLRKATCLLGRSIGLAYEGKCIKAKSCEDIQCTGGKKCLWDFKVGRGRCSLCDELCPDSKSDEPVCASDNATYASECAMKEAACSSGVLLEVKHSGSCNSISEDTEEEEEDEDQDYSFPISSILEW
Experiment [6] addresses Fibroblast growth factor 2 (Homo sapiens) (UniProt P09038). As to the kind of experiment: FGF2 binders on small-molecule microarrays, primary screen, biochemical, small-molecule microarray, 635/667 nm fluorescence (AID 1133). To be noted: small-molecule microarray binding, FGF2, fluorescence 635/667; higher = more signal.
A short description of experiment [7]: mitochondrial membrane potential change in A549 cells, profiling panel, cell-based, JC-1 fluorescence, basal, 24 h, 100 nL (AID 1138).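 Further: A549 lung adenocarcinoma cells under basal conditions with no added stimulus; test concentration not given here.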 To be noted: higher = more signal.
The subject of experiment [8] is Lefty1. Kind of experiment: Lefty1 binders on small-molecule microarrays, primary screen, biochemical, small-molecule microarray, 635/667 nm fluorescence (AID 1139). Conditions: small-molecule microarray binding, fluorescence 635/667; higher = more signal.
Experiment [9] concerns wheat germ agglutinin (Triticum aestivum), Alexa647-labelled. Kind of experiment: wheat germ agglutinin binders on compound microarrays, profiling panel, artefact control for SMM control-protein annotation, biochemical, small-molecule microarray, 635/667 nm fluorescence (AID 1140).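 Further: score merges 667 nm feature emission with signal to noise over triplicate slides.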 To be noted: WGA-A647 binding, 635 nm fluorescence, higher = more signal.
For experiment [10], the target named is Luciferin 4-monooxygenase (Photinus pyralis) (UniProt P08659). As to the kind of experiment: firefly luciferase enzyme inhibitors, primary screen, biochemical, luminescence, purified enzyme, 2006 set (AID 1141).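 Further: cell-free assay with purified firefly luciferase at 100 ng per well in PBS; test concentration not given here.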 Conditions: SteadyGlo luminescence, 30 min, higher = more signal, called active from +8 up or from −8 down.
Chain of Luciferin 4-monooxygenase (Photinus pyralis) (P08659 whole entry, looked up): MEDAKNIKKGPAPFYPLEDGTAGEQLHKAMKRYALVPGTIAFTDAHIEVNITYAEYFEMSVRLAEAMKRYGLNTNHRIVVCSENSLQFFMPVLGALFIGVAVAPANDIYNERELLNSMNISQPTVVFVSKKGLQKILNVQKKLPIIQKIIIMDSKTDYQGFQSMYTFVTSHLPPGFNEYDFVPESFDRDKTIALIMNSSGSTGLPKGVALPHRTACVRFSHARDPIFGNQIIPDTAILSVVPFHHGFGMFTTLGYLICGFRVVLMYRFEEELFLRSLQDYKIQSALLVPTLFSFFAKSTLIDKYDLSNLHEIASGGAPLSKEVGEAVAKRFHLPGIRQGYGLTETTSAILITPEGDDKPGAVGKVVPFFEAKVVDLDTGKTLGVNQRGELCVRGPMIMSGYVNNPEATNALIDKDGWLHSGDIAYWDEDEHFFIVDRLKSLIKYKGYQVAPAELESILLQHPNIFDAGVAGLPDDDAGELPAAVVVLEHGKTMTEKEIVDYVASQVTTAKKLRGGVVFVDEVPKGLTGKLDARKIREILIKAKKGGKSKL

Structures are written as SMILES. The source made the active and inactive calls.

Chain of Fibroblast growth factor 2 (Homo sapiens) (P09038 whole entry, looked up): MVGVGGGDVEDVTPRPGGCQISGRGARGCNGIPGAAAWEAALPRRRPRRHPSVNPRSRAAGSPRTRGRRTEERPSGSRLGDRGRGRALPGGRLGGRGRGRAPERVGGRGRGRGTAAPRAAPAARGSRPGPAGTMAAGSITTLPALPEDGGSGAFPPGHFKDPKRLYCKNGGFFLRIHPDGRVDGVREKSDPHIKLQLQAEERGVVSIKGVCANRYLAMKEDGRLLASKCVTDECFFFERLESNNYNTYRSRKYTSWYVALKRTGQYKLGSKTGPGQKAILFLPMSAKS
Chain of Focal adhesion kinase 1 (Homo sapiens) (Q05397 whole entry, looked up): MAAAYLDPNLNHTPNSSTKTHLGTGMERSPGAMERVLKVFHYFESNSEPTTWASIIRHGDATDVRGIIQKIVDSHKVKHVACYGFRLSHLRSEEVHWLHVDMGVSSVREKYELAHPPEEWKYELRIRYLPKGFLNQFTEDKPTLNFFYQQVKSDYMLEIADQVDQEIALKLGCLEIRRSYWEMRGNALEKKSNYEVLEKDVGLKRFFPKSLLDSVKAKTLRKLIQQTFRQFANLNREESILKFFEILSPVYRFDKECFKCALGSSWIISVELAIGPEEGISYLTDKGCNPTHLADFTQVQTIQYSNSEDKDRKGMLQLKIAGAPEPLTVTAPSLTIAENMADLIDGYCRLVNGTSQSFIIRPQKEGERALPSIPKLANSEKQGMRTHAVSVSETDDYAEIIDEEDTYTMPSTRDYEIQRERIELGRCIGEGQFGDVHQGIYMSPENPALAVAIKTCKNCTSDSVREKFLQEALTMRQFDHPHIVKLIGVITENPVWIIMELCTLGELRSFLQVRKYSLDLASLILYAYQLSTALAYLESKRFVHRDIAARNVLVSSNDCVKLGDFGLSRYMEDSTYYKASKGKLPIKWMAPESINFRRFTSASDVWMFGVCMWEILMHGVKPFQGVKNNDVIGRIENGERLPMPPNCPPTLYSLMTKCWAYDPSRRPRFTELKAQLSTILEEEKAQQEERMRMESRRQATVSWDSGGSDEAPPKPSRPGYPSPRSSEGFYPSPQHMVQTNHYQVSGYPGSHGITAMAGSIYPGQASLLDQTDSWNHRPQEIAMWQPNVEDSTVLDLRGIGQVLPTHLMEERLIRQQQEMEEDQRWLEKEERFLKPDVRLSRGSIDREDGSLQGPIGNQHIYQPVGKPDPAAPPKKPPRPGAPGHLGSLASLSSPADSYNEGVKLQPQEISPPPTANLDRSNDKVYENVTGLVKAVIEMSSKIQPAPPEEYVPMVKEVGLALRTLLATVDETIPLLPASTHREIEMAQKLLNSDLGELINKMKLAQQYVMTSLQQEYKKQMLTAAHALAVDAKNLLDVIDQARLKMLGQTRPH

Regarding `CCOc1cc(C(O)C2C=CC3C(=O)N(C4CCCCC4)C(=O)C3N2Nc2ccc(OC)cc2)ccc1O` (stereo not given), the composite z-score in experiment [1] is 0.675; in [2], 1.19; in experiment [3], 0.903; in experiment [4], 0.705; in experiment [5] it was 0.846; in experiment [6] it was -0.0785. Further, the composite z-score came to 0.225 in experiment [8] and 0.686 in experiment [9]. For the same compound, the z-score in experiment [7] was 0.786; in experiment [10], -0.0537 (inactive).
Regarding `O=C(O)[C@H](Cc1ccccc1)n1cc(-c2ccccn2)nn1`, the composite z-score is 0.908 in experiment [1]; 0.585 in [2]; 0.19 in experiment [3]; 0.919 in experiment [4]; 0.676 in experiment [5]; 0.0069 in [6]. Also, the values for the composite z-score in experiment [8] and in [9] were 0.5 and 0.425, respectively. The z-score in experiment [7] is -0.47; in experiment [10] it was 1.01 (inactive).
In the case of `CCOC(=O)C1=CC[C@@H](c2ccccc2)N(S(=O)(=O)c2ccc(C)cc2)C1`, the composite z-score was -0.416 in experiment [1]; 0.968 in experiment [2]; 0.478 in experiment [3]; -0.364 in [4]; 0.736 in experiment [5]; -0.103 in [6]. For the same compound, the composite z-score in experiment [8] is -0.34; in experiment [9], 0.564. For the same compound, the z-score in experiment [7] was 0.747; in experiment [10], 0.731 (inactive).
As for `C=CCN1C(=O)[C@@]2(O[C@@H](CCn3cc([C@H](O)c4ccccc4)nn3)[C@H]([Si](C)(C)c3ccc(OC)cc3)[C@H]2C)c2ccccc21`, the composite z-score in experiment [1] came out at 0.351; in experiment [2] it was 1.14; in experiment [3], 0.287; in experiment [4] it was 0.371; in experiment [5], 1.18; in experiment [6] it was 0.761. Besides, the composite z-score in experiment [8] is 1.2; in experiment [9], 0.875. The z-score was 0.493 in experiment [7] and 0.586 (inactive) in [10].
Take `CO[C@H]1O[C@H](CO)[C@@H](OC(=O)Nc2ccc(Oc3ccccc3)cc2)[C@H](OC(=O)Nc2ccccc2-c2ccccc2)[C@@H]1OC(=O)Nc1ccccc1-c1ccccc1`: the composite z-score was determined as 0.818 in experiment [1]; 1.07 in experiment [2]; 0.263 in experiment [3]; 0.964 in experiment [4]; 0.595 in [5]; 0.295 in [6]. The values for the composite z-score in experiment [8] and in experiment [9] were 0.841 and 0.773, respectively. The z-score in experiment [7] is -0.426; in experiment [10], -0.69 (inactive).
As for `CC(C)N1CC=CC23O[C@@H]4C=CCOC(=O)[C@@H]4[C@H]2C(=O)N(C(C)CO)[C@@H]3C1=O` (stereo not given in full), the composite z-score in [1] is -0.221; in [2], -0.915; in [3], -0.202; in experiment [4] it was -0.179; in experiment [5], -0.901; in [6], -0.678. The composite z-score was -0.941 in experiment [8] and -0.158 in experiment [9]. In addition, the z-score is -0.374 in experiment [7] and 0.169 (inactive) in experiment [10].
Consider `C[N+](C)(C)CCCC[C@@H]1NC(=O)[C@@H]2C[C@H](C(=O)O)[C@H](c3ccc(O)cc3)N2C1=O`, for which the composite z-score in experiment [1] is -0.613; in [2] it was -1.65; in [3], -0.975; in [4], -1.21; in experiment [5], -0.493; in [6] it was -0.27. Further, the composite z-score in experiment [8] amounted to 0.0501; in experiment [9], 0.213. Also, the z-score in experiment [7] was -0.264; in [10] it was -0.516 (inactive).
In the case of `COc1cc2c(cc1O)C(C)N(Cc1cc3c(cc1Br)OCO3)CC2` (stereo not given), the composite z-score in [1] is -0.408; in experiment [2], -1.4; in [3] it was -0.618; in [4], -1.01; in experiment [5] it was -0.381; in [6], -0.437. Moreover, the results for the composite z-score in [8] and in experiment [9] were -0.46 and -0.55, respectively. The z-score in experiment [7] was -0.472; in experiment [10] it was -0.499 (inactive).
Regarding `CCOC(=O)C[C@H]1[C@H](OC(=O)c2ccccc2-c2ccccc2)[C@@H](NC(=O)CC(C)C)c2cc(OCCCO)ccc2N1C(=O)c1ccc2ccccc2n1`, the composite z-score in experiment [1] was -0.123; in [2], 0.304; in [3] it was 0.162; in [4], 0.335; in experiment [5] it was 0.323; in [6], 0.318. For the same compound, the figures for the composite z-score in experiment [8] and in experiment [9] were 0.76 and 0.152, respectively. The z-score in [7] was 0.488; in experiment [10], 0.365 (inactive).
On to `O=C1C[C@@](C(=O)NCC(F)(F)F)(c2ccc([N+](=O)[O-])cc2)[C@@H](c2ccc(CO)cc2)N1C1CCCCC1`, for which the composite z-score in experiment [1] came out at 2.22; in experiment [2] it was 1.22; in experiment [3], 0.847; in [4], 0.956; in [5] it was 1.47; in experiment [6], 1.28. In addition, the composite z-score in experiment [8] was 0.761; in experiment [9] it was 0.861. For the same compound, the z-score was 0.0267 in experiment [7] and 0.414 (inactive) in [10].
Consider `COCCOC(=O)N1C(=O)[C@@]2(c3cc(C#CC4(O)CCCCCC4)ccc31)[C@H](C(N)=O)[C@H]1C(=O)O[C@H](c3ccccc3)[C@H](c3ccccc3)N1[C@@H]2c1ccc(O)cc1`, for which the composite z-score in experiment [1] came to 1.28; in [2], 1.17; in experiment [3], 0.124; in experiment [4], 0.329; in experiment [5], 1.32; in experiment [6] it was 0.869. The results for the composite z-score in experiment [8] and in experiment [9] were 0.754 and 0.547, respectively. For the same compound, the z-score in [7] is -0.317; in experiment [10], -1.4 (inactive).
Regarding `CC(C)CN1C(=O)[C@@]2(Cc3ccccc31)c1ccccc1C(=O)N(Cc1ccccc1C(F)(F)F)[C@H]2c1ccc(CO)cc1`, the composite z-score is -0.372 in [1]; -1.18 in experiment [2]; -0.315 in experiment [3]; -0.921 in experiment [4]; -0.596 in [5]; -0.425 in experiment [6]. Also, the composite z-score was 0.636 in experiment [8] and -0.0876 in experiment [9]. Moreover, the z-score in [7] was 0.39; in [10], 1.11 (inactive).
On to `CC=CC(O)C1C=CC2C(=O)N(C)C(=O)C2N1N1CCCCC1` (stereo not given), for which the composite z-score in experiment [1] was 0.523; in experiment [2], 1.19; in [3], 0.518; in experiment [4], 0.714; in experiment [5], 1.08; in [6], -0.0299. Also, the composite z-score worked out at 0.446 in [8] and 0.864 in experiment [9]. In addition, the z-score was -0.138 in experiment [7] and -0.451 (inactive) in experiment [10].
For `COC(=O)[C@@]1(Cc2ccc(F)cc2)[C@H]2c3cc(C(=O)N4CCCC4)n(CCc4c[nH]c5ccc(OC)cc45)c3C[C@H]2CN1C(=O)c1ccccc1`, the composite z-score in experiment [1] was 2.4; in experiment [2], 1.22; in experiment [3], 2.48; in [4] it was 0.845; in experiment [5], 0.685; in experiment [6], 0.6. The composite z-score in experiment [8] is 0.385; in experiment [9], 0.977. Moreover, the z-score in experiment [7] was -1.17; in experiment [10], 1.64 (inactive).
In the case of `Cc1ccc(F)cc1S(=O)(=O)N[C@@H]1CCN(Cc2ccc(Oc3ccccc3)cc2)C1`, the composite z-score in [1] is 0.258; in experiment [2] it was -0.922; in experiment [3] it was -0.271; in experiment [4], 0.738; in experiment [5], 1.03; in experiment [6], 0.424. Further, the results for the composite z-score in experiment [8] and in experiment [9] were 1.09 and 0.853, respectively. The figures for the z-score in experiment [7] and in experiment [10] were 0.663 and 0.453 (inactive), respectively.
Take `COC(=O)[C@@]1(Cc2ccccc2)[C@H]2c3cc(C(=O)N4CCCC4)n(Cc4cc(F)cc5c4OCOC5)c3C[C@H]2CN1C(=O)c1ccccc1`: the composite z-score was 0.69 in experiment [1]; 1.24 in experiment [2]; 0.366 in [3]; 0.963 in experiment [4]; -0.0178 in [5]; -0.575 in experiment [6]. In addition, the composite z-score in experiment [8] is -0.359; in experiment [9] it was 0.711. Further, the values for the z-score in experiment [7] and in experiment [10] were 0.487 and 0.827 (inactive), respectively.
